The structures appear in SMILES notation. About 5,900 (0.91%) of roughly 650,000 compounds were called active. The sample as a whole holds a higher share of actives than the screen did. A number with no mark means an inactive call. Cut-off read from the data, not from the text of the source: active = inhibition above about 50%; inactive = the rest.

For this assay, the target named is Microphthalmia-associated transcription factor (Homo sapiens) (UniProt O75030). Description: MITF inhibitors, primary screen, biochemical, AlphaScreen, human (AID 1259374).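 Note: 0% = vehicle wells with protein.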 The conditions noted are these: AlphaScreen MITF homodimerization, bead proximity signal; at 2.6 µM; hits give high values.
Chain of Microphthalmia-associated transcription factor (Homo sapiens) (O75030 whole entry, looked up): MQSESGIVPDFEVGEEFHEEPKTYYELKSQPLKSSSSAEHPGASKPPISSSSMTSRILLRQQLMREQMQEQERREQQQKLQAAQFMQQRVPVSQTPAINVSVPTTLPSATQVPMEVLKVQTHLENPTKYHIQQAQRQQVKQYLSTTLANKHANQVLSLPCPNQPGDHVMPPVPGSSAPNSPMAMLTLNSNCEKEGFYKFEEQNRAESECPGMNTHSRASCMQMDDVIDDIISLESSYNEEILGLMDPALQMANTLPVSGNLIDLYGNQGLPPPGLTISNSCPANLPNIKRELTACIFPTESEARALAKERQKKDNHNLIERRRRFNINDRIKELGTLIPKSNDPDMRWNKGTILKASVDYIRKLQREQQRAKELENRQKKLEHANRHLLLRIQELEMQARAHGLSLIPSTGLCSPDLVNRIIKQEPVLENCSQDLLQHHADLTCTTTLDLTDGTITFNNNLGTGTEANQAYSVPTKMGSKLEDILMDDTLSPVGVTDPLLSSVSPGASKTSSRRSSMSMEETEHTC
In the case of `Cc1ccc(NC(=O)c2ccc(NC(N)=O)cc2)cc1`, the inhibition was -11%.
In the case of `c1ccc(CCNc2nccc(Nc3ccncn3)n2)cc1`, the inhibition is -8.19%.
Regarding `CN(C)S(=O)(=O)c1ccc(C(=O)NCc2nnc(SCC(=O)N3N=C(c4cccs4)CC3c3ccc(F)cc3)n2C)cc1` (stereo not given), the inhibition was -5.15%.
With `COc1ccc(CN2CCN(Cc3ccccc3C)CC2)c(OC)c1OC`, the inhibition is 56.1% (active).
For `COc1ccc(CN2CCC3(CC2)CC3C(=O)NCc2ccccc2C(F)(F)F)cc1O` (stereo not given), the inhibition is 0.47%.
Then `CC1CN(Cc2ccc3ccccc3c2)CC(C)O1` (stereo not given), with 1.44%; and `CCOc1ccc(Cl)cc1/C=C1/SC(=S)N(CCC(=O)O)C1=O`, with -26.2%.
For the compound `COc1ccc(/C=C2/C(=O)NC(=O)N(c3ccccc3C)C2=O)cc1OC`, the inhibition is 1.35%.
As to `CCOCc1nnc(NC(=O)C2CC(=O)N(c3ccc(C)cc3)C2)s1` (stereo not given), the inhibition is 9.92%.
Consider `COc1cc(CN(CCCN(C)C)CCCN(C)C)cc(OC)c1`, for which the inhibition is 45.5%.
Turning to `O=c1c2ccccc2[nH]c(=S)n1NS(=O)(=O)c1ccccc1`, the inhibition is 0.19%.
Regarding `CCCCNC(=S)N/N=C/c1ccccc1OCC(=O)O`, the inhibition is -2.56%.
For `Cc1cc(S(=O)(=O)NC2CCCC2)ccc1-n1cnnn1` the value was -4.47%; for `Cn1c(-c2ccc(F)cc2)cnc1NCc1cccnc1`, 72.7% (active); for `CCOC(=O)c1c(NC(=O)C(C)Sc2nnc(CNC(=O)c3ccc(C)c([N+](=O)[O-])c3)n2CCc2ccccc2)sc2c1CCC2` (stereo not given), -9.22%.
As for `CC1CN(C(=O)COc2ccc(C(C)C)cc2Br)CC(C)O1` (stereo not given), the inhibition is -0.26%.
For `Cc1ccc(C(c2cc(Cl)c3cccnc3c2O)N2CCN(c3ccccn3)CC2)cc1` (stereo not given) the value was -1.76%.
Then `C=CCNC(=O)C(=O)Nc1cc(C)ccc1OC`, with 12.4%; and `COc1ccc(C(=O)N2CCN(Cc3cc(OC)c(OC)cc3OC)CC2)cc1`, with -7.92%; and `COc1ccccc1N(CN1CCCC1=O)C(=O)c1cc(C)cc(C)c1`, with 3.77%.
Take `CC1CCC2C(=O)N(c3ccc(I)cc3)C(=O)C2C1` (stereo not given): the inhibition is 51.1% (active).
`Cc1cnc(NCc2ccc3c(c2)OCO3)nc1Nc1ccccc1`: the inhibition was 69.7% (active).
In the case of `Cc1ccnc(NC(c2ccccc2Cl)c2ccc3cccnc3c2O)c1` (stereo not given), the inhibition is 22.3%.
For `CNC(=O)c1c(NC(=O)C2CCCCC2)sc2c1CCC(C)C2` (stereo not given) the value was -7.36%; for `Cc1ccc(C)n1C(Cc1ccccc1)C(=O)O` (stereo not given), 66.9% (active).
Turning to `Cc1nc(C(C)N(C)C(=O)Cn2cc(NC(=O)CCOc3ccccc3)cn2)c(C)s1` (stereo not given), the inhibition is -7.45%.
For `Cc1c(C(=O)c2ccccc2)oc2ccc(NC(=O)C(C)C)cc12`, the inhibition was -6.05%.
In the case of `O=C(Nc1cccc(O)c1)c1ccc2c(c1)C(=O)N(Cc1cccnc1)C2=O`, the inhibition was -1.4%.
`N#Cc1ccc(OCC(=O)Nc2nc(-c3ccccn3)cs2)cc1`: the inhibition was 64.9% (active).
As for `O=C1Nc2c(Cl)cc(Cl)cc2/C1=N\N=C\c1ccc(O)c(O)c1O`, the inhibition is 80.2% (active).
Consider `C=C(C)CN(CC)C(=O)C1CCN(Cc2cc(OC)ccc2OC)CC1`, for which the inhibition is 33.5%.
Take `COc1cc2nc(CN3CCN(c4ccccc4OC)CC3)[nH]c(=O)c2cc1OC`: the inhibition was 4.45%.
Then `Cc1c(C(=O)C(=O)N2CCCC2)c2ccccc2n1C`, with -1.62%; and `COCCNC(=O)Nc1ccc2nc(-c3ccco3)c(-c3ccco3)nc2c1`, with 87.1% (active).
`COc1ccc(C(=O)N/N=C/c2c(O)ccc3ccccc23)cc1`: the inhibition was 16.9%.
With `COc1ccc(OC)c(CN2CCC(C(=O)NCC(C)C)CC2)c1`, the inhibition was 10.5%.
In the case of `Oc1c(C(c2ccccc2Cl)N2CCOCC2)sc2nc(-c3ccco3)nn12` (stereo not given), the inhibition was 11.9%.
As for `COc1ccc(C(=O)Nc2nc(C)c(C)s2)c(OC)c1`, the inhibition is 20.7%.
Consider `Cc1cc(C(C)(C)C)ccc1OCCN1CCNCC1`, for which the inhibition was 52.3% (active).
Turning to `Cc1cc2c(cc3c(=O)n(CC(=O)N4CCCCCC4)nc(C)n32)s1`, the inhibition was 19.7%.
For `O=C(Nc1ccc2nsnc2c1NC(=O)c1ccc2nsnc2c1)c1ccc2nsnc2c1`, the inhibition was 1.05%.
Take `CCOC(=O)c1ccc(N2CCN(c3ccc(F)cc3)CC2)c(NC(=O)Nc2ccc(OC)cc2OC)c1`: the inhibition is -1.5%.
As to `CCOCCOC(=O)C1=C(C)NC(=O)NC1c1ccccc1` (stereo not given), the inhibition is 2.55%.
Regarding `COC(=O)c1sc(NC(=O)c2ccncc2)c(C#N)c1C`, the inhibition was 22.1%.
For `CS(=O)(=O)N1CCN(Cc2cccc(Cl)c2)CC1` the value was 70.2% (active); for `N#Cc1c(/N=C/c2ccccc2OCC(=O)O)sc2c1CCCC2`, 2%.
With `CCOC(=O)C1CCN(c2nc(-c3cccc(C)c3)nc3ccccc23)CC1`, the inhibition was 0.58%.
Consider `COc1ccc(CN2CCN(C(=O)c3cccc(Cl)c3)CC2)cc1OC`, for which the inhibition was 27.7%.
For the compound `O=C(O)CCC(=O)Nc1ccc([N+](=O)[O-])cc1`, the inhibition is -7.16%.
With `O=C(Nc1cccc(NC(=O)c2ccc(S(=O)(=O)N3CCOCC3)cc2)c1)c1ccc(S(=O)(=O)N2CCOCC2)cc1`, the inhibition is -11.6%.
Regarding `O=C(N/N=C/c1ccccc1Cl)C(=O)N/N=C/c1ccccc1Cl`, the inhibition was 17.2%.
Regarding `Cc1nn(C(=O)N2CCOCC2)c(C)c1Br`, the inhibition was 13.6%.
With `O=S(=O)(NCC(c1ccc2c(c1)OCO2)N1CCOCC1)c1cccs1` (stereo not given), the inhibition is 1.27%.
Turning to `Cc1nnc2n1NC(c1ccc(F)cc1)C(C(=O)Nc1ccccc1C(F)(F)F)S2` (stereo not given), the inhibition was -7.82%.
In the case of `COc1ccc(Nc2cc(N3CCN(c4ncccn4)CC3)c3noc4c3c2C(=O)c2ccccc2-4)cc1`, the inhibition was 0.37%.
As to `COc1cc(CN(CCN(C)C)Cc2ccccc2)cc(OC)c1`, the inhibition was 70% (active).
As to `Cc1ccc(Cl)c(OCCCCN2CCNCC2)c1`, the inhibition was 41.9%.
For `CCOc1ccc(CN2CCN(Cc3ccc(OC)c(OCC)c3)CC2)cc1`, the inhibition is 9.84%.
For `CCCC(=O)NC(c1ccccc1OC)c1cc([N+](=O)[O-])c2cccnc2c1O` (stereo not given) the value was 56.2% (active).
As for `O=c1c2c(nc(SCc3ccccc3)n1-c1ccccc1)-c1ccccc1CC21CCCC1`, the inhibition is 7.99%.
As for `COC(=O)C(C)CN1CCN(Cc2ccc3c(c2)OCO3)CC1` (stereo not given), the inhibition is 78.9% (active).
For the compound `O=C1CCN(Cc2cccnc2)CCN1Cc1c(F)cc(F)cc1F`, the inhibition was 10.8%.
Then `Cc1cc(C)c(NC(=O)CNC(C)(C)C)c(C)c1`, with -3.53%; and `CC(=O)Oc1cccc(N2C(=O)c3cccnc3C2=O)c1`, with 38.1%.
Turning to `Cc1cc(OCC(O)CNCC(C)O)c(C(C)C)cc1Cl` (stereo not given), the inhibition is 0.85%.
For `CCOc1ccc(-c2ccc(C)c(NC(=O)c3cccs3)c2)nn1` the value was 0.28%.
For `NC(=O)CC[C@H](NC(=O)c1ccc(F)cc1)C(=O)OCC(=O)c1ccccc1`, the inhibition was 1.49%.
As for `Fc1ccccc1OCCCCn1cncn1`, the inhibition was 20.2%.
As for `Cc1nc(N2CCCCC2C)c2c(C)c(C(=O)NC3CCCCC3)sc2n1` (stereo not given), the inhibition was 9.14%.
Consider `COCCn1c(SCC(=O)Nc2c(C)cc(C)cc2C)nc2c(c1=O)SCC2`, for which the inhibition was 1.88%.
For the compound `O=S(=O)(/C=C/c1ccccc1)N1CCN(CCc2ccncc2)CC1`, the inhibition is 3.78%.
As to `O=C(O)CCC(C(=O)O)N1C(=O)/C(=C\c2ccco2)SC1=S` (stereo not given), the inhibition is 62.6% (active).
For `CCC1(CC)Cc2ccccc2C(c2c(C)[nH]n(-c3ccccc3)c2=O)=N1` the value was 23.6%; for `CC(Oc1cccc(Cl)c1)C(=O)Nc1ccccc1C(=O)N1CCN(Cc2ccccc2)CC1` (stereo not given), 4.29%; for `Oc1c(C(c2ccccn2)N2CCOCC2)ccc2cccnc12` (stereo not given), 75.7% (active).
On to `C/C(=N\Nc1ccc(Cl)nn1)c1ccccc1O`, for which the inhibition was 61.1% (active).
Consider `O=[N+]([O-])c1c(Cl)cc(Cl)c2nsnc12`, for which the inhibition was 1.42%.
In the case of `O=C(CNCc1cccnc1)Nc1ccc(C(=O)N2CCCCC2)cc1`, the inhibition was 93.3% (active).
Turning to `CCOC(=O)c1ccc(-n2c(=S)sc3c2nc(SCC(=O)N2CCCC2)n2c4ccccc4nc32)cc1`, the inhibition was -3.4%.
For `COc1cc(CN2CCCN(C)CC2)c([N+](=O)[O-])cc1OC` the value was 14.7%.

The values are drawn from PubChem BioAssay AID1259374 (The Scripps Research Institute Molecular Screening Center, 2018).
